# About 2,100 (0.53%) of roughly 400,000 compounds were called active. Another 14% or so got no clear call; they are omitted. No rule for the calls is given here. The entries come from a sample that favours actives as a whole.
# Target: Ataxin-2 (Homo sapiens) (UniProt Q99700)
# Assay: qHTS for Inhibitors of ATXN expression.
# Type: functional
# Ataxin-2 (Homo sapiens), sequence (Q99700 whole entry): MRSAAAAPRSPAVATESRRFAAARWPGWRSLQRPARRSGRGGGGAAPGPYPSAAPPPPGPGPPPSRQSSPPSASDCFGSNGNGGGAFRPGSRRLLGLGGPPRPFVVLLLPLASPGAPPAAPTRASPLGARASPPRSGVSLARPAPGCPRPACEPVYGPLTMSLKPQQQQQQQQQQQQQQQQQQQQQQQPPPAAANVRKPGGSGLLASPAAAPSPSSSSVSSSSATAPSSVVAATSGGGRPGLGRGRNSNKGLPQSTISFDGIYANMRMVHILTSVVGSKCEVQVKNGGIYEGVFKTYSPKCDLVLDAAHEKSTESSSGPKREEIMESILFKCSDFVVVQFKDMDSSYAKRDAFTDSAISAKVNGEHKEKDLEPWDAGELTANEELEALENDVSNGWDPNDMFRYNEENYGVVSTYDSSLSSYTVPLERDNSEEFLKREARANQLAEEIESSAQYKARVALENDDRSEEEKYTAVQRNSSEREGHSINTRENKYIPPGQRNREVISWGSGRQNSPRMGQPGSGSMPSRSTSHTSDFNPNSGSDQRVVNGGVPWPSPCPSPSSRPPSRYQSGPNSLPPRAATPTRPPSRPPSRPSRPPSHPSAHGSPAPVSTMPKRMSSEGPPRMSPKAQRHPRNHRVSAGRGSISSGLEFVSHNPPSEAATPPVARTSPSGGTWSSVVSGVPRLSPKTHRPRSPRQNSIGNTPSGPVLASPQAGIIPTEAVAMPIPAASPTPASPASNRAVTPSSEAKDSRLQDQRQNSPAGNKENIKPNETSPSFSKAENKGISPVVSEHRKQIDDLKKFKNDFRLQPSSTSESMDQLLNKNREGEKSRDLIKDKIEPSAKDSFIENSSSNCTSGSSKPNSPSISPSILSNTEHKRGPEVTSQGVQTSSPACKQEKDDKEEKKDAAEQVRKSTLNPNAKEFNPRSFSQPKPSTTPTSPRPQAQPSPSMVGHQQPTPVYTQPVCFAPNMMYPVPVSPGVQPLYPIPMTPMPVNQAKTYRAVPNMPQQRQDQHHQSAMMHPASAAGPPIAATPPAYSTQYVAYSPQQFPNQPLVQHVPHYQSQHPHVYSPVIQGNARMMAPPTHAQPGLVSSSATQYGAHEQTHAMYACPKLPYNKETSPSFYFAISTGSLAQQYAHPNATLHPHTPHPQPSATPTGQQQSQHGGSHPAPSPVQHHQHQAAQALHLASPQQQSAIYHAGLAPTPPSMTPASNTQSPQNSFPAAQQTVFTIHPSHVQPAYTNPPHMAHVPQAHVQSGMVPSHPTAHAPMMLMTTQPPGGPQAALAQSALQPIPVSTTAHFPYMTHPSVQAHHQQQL
row,SMILES,Potency
1,CCOCCCNc1nc2nc3ccc(C)cn3c(=O)c2cc1C(=O)NCC1CCCO1 (stereo unspecified),inactive
2,CCOC(=O)c1cc2c(=O)n3ccccc3nc2n(Cc2ccco2)/c1=N/C(=O)c1cccnc1,inactive
3,COc1ccc(-n2c(-c3cccc(OC)c3)nc(=S)c3c2CCCC3)cc1,25.1 µM (active)
4,CCOC(=O)c1ccc(N2CCOCC2)c(NC(=O)c2ccc3c(c2)OCO3)c1,inactive
5,CCOCCCn1/c(=N/C(C)=O)c(C#N)cc2c(=O)n3cccc(C)c3nc21,inactive
6,CCOc1ccccc1N(CC(=O)Nc1ccccc1Br)S(=O)(=O)c1ccccc1,inactive
7,Cn1c(=O)c([N+](=O)[O-])c(-n2ccnc2)c2ccccc21,23.8 µM (active)
8,Cc1ccc(OC(=O)c2ccncc2)c(C)c1,inactive
9,CCOC(=O)c1cc2c(=O)n3ccccc3nc2n(CC(C)C)/c1=N\C(=O)C(C)Oc1ccccc1 (stereo unspecified),inactive
10,NNC(=O)c1oc2nc(-c3ccco3)cc(-c3ccco3)c2c1N,inactive
11,COc1cc(/C=C(\C#N)c2nc3ccccc3[nH]2)ccc1OCc1ccccc1F,inactive
12,O=C(c1cc(-c2ccc(F)cc2)nc2ccccc12)N1CCN(C2CCS(=O)(=O)C2)CC1 (stereo unspecified),inactive
13,CC1(C)Nc2ccccc2C(=O)N1c1ccc(Br)cc1,inactive
14,O=C(Nc1nnc(-c2cccs2)o1)c1cccc(Oc2ccccc2)c1,28.2 µM (active)
15,N=c1n(CC(=O)c2ccc(Br)cc2)c2ccccc2n1Cc1ccccc1,31.6 µM (active)
16,COc1ccc(-c2cc(-c3cccs3)c(C#N)c(SCC(=O)NCc3ccccc3OC)n2)cc1,35.5 µM (active)
17,CC(C)Cc1nc2sc3c(SCC(N)=O)ncnc3c2c2c1CCC2,inactive
18,CCCCC[C@@H](C)N1C[C@H](COCc2ccccc2)Oc2cc(N3CCC[C@H]3CO)ccc2S1(=O)=O,10 µM (active)
19,CN(Cc1ccccc1)S(=O)(=O)c1ccc(OCC(=O)N2CCC(C(N)=O)CC2)cc1,inactive
20,CNc1nc(N)c([N+](=O)[O-])c(NCC2CCCO2)n1 (stereo unspecified),inactive
21,CC(=O)Nc1cccc(NC(=O)CSc2ncc(C(=O)Nc3ccccc3)c(=O)n2C)c1,39.8 µM (active)
22,Cc1c(-c2ccccc2)cnc2c(C)cccc12,inactive

row,SMILES,Potency
1,Oc1ccccc1C=NN=Cc1c(O)ccc2ccccc12,inactive
2,CCOC(=O)c1sc2nc(C)nc(Nc3ccc(OC)c(OC)c3)c2c1C,inactive
3,C=CCC1=C/C(=C\c2c(N)n3nc(CC(=O)N4CCCC4)sc3nc2=O)C=C(OC)C1=O,inactive
4,COc1ccccc1-c1cc(C(F)(F)F)nc(S(=O)(=O)CCCC(=O)Nc2cc(C)on2)n1,14.1 µM (active)
5,Cc1cccc(OCc2nnc(SCC(=O)O)n2-c2ccccc2)c1,39.8 µM (active)
6,OC(COc1ccc(Cl)cc1)CSc1ccccn1 (stereo unspecified),inactive
7,COC1=CC(=O)C(C2CC(=O)c3c(O)cc(O)cc3O2)=CC1=O (stereo unspecified),33.6 µM (active)
8,Cc1[nH]n(-c2ccc(Cl)cc2)c(=O)c1N=Nc1cccnc1,inactive
9,Oc1nc(N2CCOCC2)cc2ccccc12,inactive
10,COc1cc(N)ccc1Nc1c2ccccc2nc2ccccc12,inactive
11,C/C(CC(=O)Nc1ccc2c(c1)OCCO2)=N\NC(=O)COc1ccccc1C,inactive
12,Cn1sc2ccccc2c1=O,28.2 µM (active)
13,Cc1ccc(S(=O)(=O)CCC(=O)OCCOc2ccc(Br)cc2)cc1,inactive
14,CCCOc1ccc(C2C(C(=O)OC)=CN(CCOC)C=C2C(=O)OC)cc1,inactive
15,CC(=O)c1cccc(Nc2nc(-c3ccccc3)nc3ccccc23)c1,inactive
16,COc1ccccc1CNC(=O)CN1C(=O)c2cccc(N)c2C1=O,inactive
17,CSC1=N/C(=C/c2cccnc2)C(=O)N1Cc1ccccc1,inactive
18,CCn1nc(NC(=O)Cc2ccc(OC)cc2)c2cc3cccc(C)c3nc21,inactive
19,C=CCc1ccc(O)c(-c2ccc(O)c(CC=C)c2)c1,28.2 µM (active)
20,COc1ccc(CN2C(=O)c3cccnc3C2=O)cc1S(=O)(=O)NCc1ccc(C)o1,inactive
21,CN(CCCC(=O)N1CCN(c2ncccn2)CC1)S(=O)(=O)c1ccc(F)cc1,inactive
22,Oc1ccc(NCc2cccs2)cc1,inactive

row,SMILES,Potency
1,O=C(c1ccc(F)cc1)C(CN1CCOCC1)c1ccccc1 (stereo unspecified),25.1 µM (active)
2,CC[n+]1c(/C=C2\SC(c3ccccc3C)=CN2C)sc2ccccc21,inactive
3,COc1ccccc1N1C(=O)CC(N(O)c2ccccc2)C1=O (stereo unspecified),inactive
4,CC1=CC(C)(C)Nc2ccc(OC(=O)C(C)N3C(=O)c4ccccc4C3=O)cc21 (stereo unspecified),39.8 µM (active)
5,CCOC(=O)CCS(=O)(=O)c1nc(-c2ccccc2)cc(C(F)(F)F)n1,31.6 µM (active)
6,C=CCNC(=O)C(C#N)c1nc2ccccc2nc1N1CCCCCC1 (stereo unspecified),inactive
7,O=C(COC(=O)COc1cccc(C(F)(F)F)c1)Nc1ccc(N2CCOCC2)cc1,inactive
8,CCOCCn1c(CN2CCCC(C)C2)nc2c1c(=O)n(C)c(=O)n2C (stereo unspecified),inactive
9,Cc1cccc(CN2CCN(C(=O)CCl)CC2)c1,35.5 µM (active)
10,CCN(CC)c1ccc(/C=N/NC(=O)c2cccc(S(=O)(=O)Nc3ccccc3OC)c2)c(O)c1,inactive
11,O=C(CN1C(=O)c2ccccc2C1=O)OCCOCCNC1=NS(=O)(=O)c2ccccc21,inactive
12,O=C(c1cccc(Cl)c1)N(Cc1ccco1)C1CCS(=O)(=O)C1 (stereo unspecified),inactive
13,COc1ccc(-c2nc(CN3CCN(Cc4cccc(Cl)c4)CC3)c(C)o2)cc1,inactive
14,COc1ccc(-c2nn(-c3ccccc3)cc2C(=O)Nc2ccc(C(=O)O)cc2)cc1OC,inactive
15,CC1=CC(c2ccccc2)n2nc(NC(=O)CCCC(=O)O)nc2N1 (stereo unspecified),inactive
16,CCN=C(S)N1CCN(S(=O)(=O)c2ccc(C)c(C)c2)CC1,inactive
17,C=C1c2ccccc2N=C(S)N1Cc1ccc2c(c1)OCO2,inactive
18,COc1ccccc1C1C=C(c2ccc(C(C)C)cc2)Nc2nnnn21 (stereo unspecified),inactive
19,O=C1c2ccccc2C(=O)c2c(NCCCN(CCO)CCO)cccc21,26.7 µM (active)
20,Cc1ccc(NC(=O)C2CCC(C(C)(C)C)CC2)cc1S(=O)(=O)N1CCOCC1 (stereo unspecified),31.6 µM (active)
21,C/C(=N\NC(=O)c1c[nH]c2ccccc12)c1ccccn1,inactive
22,Cc1cccn2c(=O)c3cc(C#N)c(=O)n(CCCN4CCOCC4)c3nc12,inactive
